# Assay results reported in PubChem BioAssay (Tox21).
# Records with an inconclusive call do not appear. Entries that show only a call come without a potency. Activity calls are given as the source filed them. The call rests on the fitted dose curve; in most records, active means well fitted activation curve with a large enough effect in the repeat runs; inconclusive means weak or mixed curves; inactive means flat fitted curve, though single readings scatter.
# Test: A CellTox Green Cytotoxicity Assay to monitor cytotoxicity in HEK293 cells - 24 hour (AID 1224875); further: nearly all actives have a fitted effect of over 45% in size
# Conditions: CellTox Green fluorescence; series mostly up to 76.8 µM
# How it was run: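 Tox21 screen in HEK293: membrane-impermeant cyanine dye fluoresces on binding dead-cell DNA; compound pinned 5 h post-seeding, plates held at 37 C, signal read repeatedly through 40 h.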
row,Structure (SMILES),Potency
1,CCOc1ccccc1C(N)=O,inactive
2,C/C=C/c1ccc(OCC)c(O)c1,inactive
3,Nc1nc(=S)c2[nH]cnc2[nH]1,inactive
4,O=c1n(CC2CO2)c(=O)n(CC2CO2)c(=O)n1CC1CO1 (stereo not drawn),inactive
5,CCC[C@H](N[C@@H](C)C(=O)N1[C@H](C(=O)O)C[C@@H]2CCCC[C@@H]21)C(=O)OCC,inactive
6,O=C1Nc2ccccc2C1(c1ccc(O)cc1)c1ccc(O)cc1,inactive
7,CC[C@]1(O)C[C@@H]2CN(CCc3c([nH]c4ccccc34)[C@@](C(=O)OC)(c3cc4c(cc3OC)N(C)[C@H]3[C@@](O)(C(=O)OC)[C@H](OC(C)=O)[C@]5(CC)C=CCN6CC[C@]43[C@@H]65)C2)C1,inactive
8,CCCCCCC(O)CCCCCCCCCCC(=O)O (stereo not drawn),inactive
9,CCN(CC)c1ccc2c(C)cc(=O)oc2c1,inactive
10,NCCO,inactive
11,CC(=O)OCCOCCOCCOC(C)=O,inactive
12,O=C(O)c1cccc(C(=O)O)c1,inactive
13,C=C(C)C1CC=C(C)C(OC(C)=O)C1 (stereo not drawn),inactive
14,O=C(Oc1ccccc1)c1ccccc1O,inactive
15,CC(C)(C)NC(=O)[C@@H]1CN(Cc2cccnc2)CCN1C[C@@H](O)C[C@@H](Cc1ccccc1)C(=O)N[C@H]1c2ccccc2C[C@H]1O,inactive
16,CC(C)(C)NCC(O)c1cc(O)cc(O)c1 (stereo not drawn),inactive
17,Cc1ccnc2c1NC(=O)c1cccnc1N2C1CC1,inactive

row,Structure (SMILES),Potency
1,NC(=Nc1ccccc1)Nc1ccccc1,inactive
2,CC(=O)OCC1=C(C(=O)O)N2C(=O)[C@@H](NC(=O)Cc3cccs3)[C@H]2SC1,inactive
3,Cc1cccc(O)c1C,inactive
4,OCCN1CCNCC1,inactive
5,[Cl][In]([Cl])[Cl],inactive
6,O,inactive
7,C=C(C)C(=O)O,inactive
8,O=C(Cl)c1cccc(C(=O)Cl)c1,inactive
9,CC(=O)C1=C(C)[C@@H]2C[C@@]3(C1)[C@H](C)CC[C@H]3C2(C)C,inactive
10,C#CC(C)(CC)OC(=O)c1ccccc1C(=O)O (stereo not drawn),inactive
11,CCCCOCCOC(=O)c1ccccc1C(=O)OCCOCCCC,inactive
12,O=C(O)CP(=O)(O)O,inactive
13,c1ccc2cc3c(ccc4ccccc43)cc2c1,inactive
14,O=C(O)c1cn(-c2ccc(F)cc2)c2cc(N3CCNCC3)c(F)cc2c1=O,inactive
15,CC(=O)O[C@]1(C(C)=O)CC[C@H]2[C@@H]3C[C@H](C)C4=CC(=O)CC[C@]4(C)[C@H]3CC[C@@]21C,inactive
16,CCCN[C@H]1CCc2nc(N)sc2C1,inactive
